Assay outcomes from PubChem.
Shown are actives, neighbours in structure and some others; about 0.9% of the full set was active somewhere.
BLM inh: Bloom syndrome helicase (human) inhibition; P54132; recombinant BLM DNA unwinding, fluorescence dequenching; Potency, µM (highest dose often 56.1 µM), usual class: inhibitors; 350,000 tested, 0.2% active; AID 2528; also: nearly all actives have a fitted effect of over 35% in size
Target sequence (P54132 whole entry, looked up): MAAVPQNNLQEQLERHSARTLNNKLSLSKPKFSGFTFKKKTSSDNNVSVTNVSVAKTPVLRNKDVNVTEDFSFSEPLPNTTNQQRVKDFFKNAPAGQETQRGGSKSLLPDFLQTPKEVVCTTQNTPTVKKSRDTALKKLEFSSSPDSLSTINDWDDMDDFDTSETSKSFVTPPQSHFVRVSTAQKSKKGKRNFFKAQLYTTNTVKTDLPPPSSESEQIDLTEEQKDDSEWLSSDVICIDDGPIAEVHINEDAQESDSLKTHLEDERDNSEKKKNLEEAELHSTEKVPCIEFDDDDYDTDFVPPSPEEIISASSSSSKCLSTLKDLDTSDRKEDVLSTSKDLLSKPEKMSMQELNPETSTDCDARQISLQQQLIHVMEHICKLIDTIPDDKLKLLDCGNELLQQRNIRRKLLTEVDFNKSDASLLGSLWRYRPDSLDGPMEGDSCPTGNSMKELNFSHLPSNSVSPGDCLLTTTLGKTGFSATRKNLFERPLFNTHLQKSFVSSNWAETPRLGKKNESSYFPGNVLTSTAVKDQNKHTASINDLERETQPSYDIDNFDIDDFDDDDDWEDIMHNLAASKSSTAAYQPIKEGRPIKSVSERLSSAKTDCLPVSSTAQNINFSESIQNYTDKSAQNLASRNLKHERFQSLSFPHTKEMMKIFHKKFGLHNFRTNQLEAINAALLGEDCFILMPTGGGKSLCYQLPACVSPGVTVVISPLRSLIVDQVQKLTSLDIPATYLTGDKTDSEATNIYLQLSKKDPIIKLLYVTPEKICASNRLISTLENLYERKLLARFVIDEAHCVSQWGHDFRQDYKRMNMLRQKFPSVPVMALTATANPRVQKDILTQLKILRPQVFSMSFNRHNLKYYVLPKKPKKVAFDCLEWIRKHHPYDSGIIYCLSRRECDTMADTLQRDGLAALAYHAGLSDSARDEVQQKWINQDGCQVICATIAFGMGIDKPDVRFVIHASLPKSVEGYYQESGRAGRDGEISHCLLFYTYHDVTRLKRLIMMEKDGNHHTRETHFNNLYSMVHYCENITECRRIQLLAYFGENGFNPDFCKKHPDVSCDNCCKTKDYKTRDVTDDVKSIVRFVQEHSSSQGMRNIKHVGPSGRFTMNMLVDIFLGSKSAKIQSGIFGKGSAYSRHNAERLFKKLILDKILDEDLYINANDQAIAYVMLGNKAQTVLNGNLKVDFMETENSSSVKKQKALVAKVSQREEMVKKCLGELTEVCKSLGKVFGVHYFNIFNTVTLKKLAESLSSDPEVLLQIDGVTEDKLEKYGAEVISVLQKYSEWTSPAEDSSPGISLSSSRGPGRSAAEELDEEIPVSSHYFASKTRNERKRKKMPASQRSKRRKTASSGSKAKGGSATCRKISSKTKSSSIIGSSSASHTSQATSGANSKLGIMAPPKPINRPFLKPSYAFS
TRb SRC2 PPI: TRbeta-SRC2 interaction inhibition. TRbeta-SRC2 peptide binding, fluorescence polarization; receptor liganded with 1 µM T3. 280,000 tested, 0.065% active. Potency, µM (top dose mostly 106 µM), actives largely listed as inhibitors. P10828. AID 1469; also: nearly all actives have a fitted effect of over 50% in size
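Fluorescence polarization of 20 nM Texas Red SRC2 peptide (20-aa NR interaction domain) bound to 0.6 uM human TRb ligand-binding domain, with 1 uM T3, after 5 hr at ambient temperature; inhibition seen as decreased polarization.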
RECQ1 helicase: blocks DNA unwinding by human RECQ1 | RECQ1 DNA unwinding, red fluorescence kinetic read | Potency, µM (highest dose often 57.3 µM), usual class: inhibitors | 240,000 tested, 0.54% active | AID 2549; also: nearly all actives have a fitted effect of over 30% in size
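50 nM RECQ1T1 preincubated 15 min with compound in Tris pH 8.0 buffer with MgCl2, DTT, Tween-20 and 2.5 ug/ml poly(dI-dC); started with 200 nM TAMRA/BHQ-2 forked duplex and 2 mM ATP. Unwinding read as fluorescence (525/598 nm), two reads 2 h apart.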
APEX1 inh: inhibitors of human APE1 endonuclease; 350,000 tested, 0.35% active; recombinant APE1, TAMRA/BHQ-2 abasic DNA cleavage fluorescence; P27695; AID 2517; Potency, µM (highest dose often 65.8 µM), most hits filed as inhibitors; also: nearly all actives have a fitted effect of over 55% in size
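Step 1: APE1 (0.75 nM) with compound, 15 min RT. Step 2: add 50 nM fluorophore/quencher THF duplex. Step 3: three fluorescence reads 60 s apart (525/598 nm); read 3 minus read 1 = reaction progress.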
TR SRC2 fluor cs: Texas Red fluorescence interference in TRb-SRC2 counter-screen; Potency, µM (titrated, usually from 106 µM); 280,000 tested, 0.29% active; TRb/SRC2 Texas Red total fluorescence interference; active = well fitted curve in either direction with a large enough effect; inconclusive = small, poorly fitted or top-dose-only effect
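Human TRb ligand-binding domain at 0.6 uM with 20 nM Texas Red SRC2 peptide in Tris buffer containing 1 uM T3 and 5% DMSO, incubated with compound 5 h at ambient temperature. Total fluorescence (555/632 nm) calculated as parallel + 2 × perpendicular.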
RGS12 GoLoco inh: RGS12 GoLoco-Gai1 interaction inhibition; P63096; Gai1:RGS12 GoLoco peptide FP, rhodamine, 10 min; Potency, µM (doses to about 61.6 µM), usual class: inhibitors; 230,000 tested, 0.44% active; active = well fitted inhibition curve with a large enough effect, not every such curve was filed as active; inactive = no such curve, though single readings can be large or run the other way; also: nearly all actives have a fitted effect of over 30% in size
Large screens that a line does not name were inactive; ! = a repeat was not active; [ ] = remark or other dose. Unless noted, calls follow the shape of the dose curve; as a rule, active = well fitted curve in the direction sought with a large enough effect; inconclusive = small, poorly fitted or top-dose-only effect, or another doubt; inactive = no such curve, though single readings can be large; an effect the other way counts as inactive or inconclusive.

Cc1cccc(N2CCN(C(=O)Cn3sc4nc(C)cc(C)c4c3=O)CC2C)c1 (stereo unspecified)	RGS12 GoLoco inh 1.4µM
NC(=O)c1ccc(-c2nnn(CC(=O)Nc3cccc(S(=O)(=O)N4CCCC4)c3)n2)cc1	none (no result: BLM inh, TRb SRC2 PPI, RECQ1 helicase, TR SRC2 fluor cs, RGS12 GoLoco inh)
O=C(c1csnn1)N1CCC2(CCCN(c3ccccn3)C2)CC1	none (no result: TRb SRC2 PPI, TR SRC2 fluor cs)
CC(NC(=O)c1cnc2ccccc2n1)c1ccccc1 (stereo unspecified)	none (no result: TRb SRC2 PPI, RECQ1 helicase, TR SRC2 fluor cs, RGS12 GoLoco inh)
Nc1nc2c(c(=O)[nH]1)N[C@H](CCNc1ccc(C(=O)O)cc1)CN2	none (no result: BLM inh, TRb SRC2 PPI, RECQ1 helicase, APEX1 inh, TR SRC2 fluor cs)
COc1cc(-c2no[n+]([O-])c2C#N)cc(OC)c1OC	none (no result: BLM inh, TRb SRC2 PPI, RECQ1 helicase, TR SRC2 fluor cs, RGS12 GoLoco inh)
C[C@@H]1CC[C@H]2[C@H](C)C3[C@H](C[C@H]4[C@@H]5CC=C6C[C@@H](O)CC[C@@]6(C)[C@@H]5C[C@@H](O)[C@]34C)N2C1 (stereo partly specified)	none (no result: BLM inh, TRb SRC2 PPI, RECQ1 helicase, APEX1 inh, TR SRC2 fluor cs)
CC1(C)CC(N)CC(C)(CN)C1 (stereo unspecified)	none (no result: BLM inh, RECQ1 helicase, APEX1 inh, RGS12 GoLoco inh)
N=C1CCC(=N)c2c1c(O)c1ccccc1c2O	BLM inh 32µM, TRb SRC2 PPI 32µM, RECQ1 helicase inconclusive, APEX1 inh inconclusive, TR SRC2 fluor cs 45µM[fluorescent]
O=C(C[C@@H]1C/C=C\C[C@H](NC(=O)OCC2c3ccccc3-c3ccccc32)C(=O)OC[C@@H]2CCCN2C1=O)NCCO	APEX1 inh 9.5µM (no result: BLM inh, TRb SRC2 PPI, RECQ1 helicase, TR SRC2 fluor cs, RGS12 GoLoco inh)
CCN(CC)c1ccc(NC(=O)COC(=O)c2cccs2)cc1	APEX1 inh inconclusive, RGS12 GoLoco inh 2µM
CC1(C)CC(=O)C(N=Nc2cc(C(F)(F)F)ccc2Cl)=C(O)C1	none
COc1cc(-c2cc(=O)c3c(O)c(OC)c(OC)c(O)c3o2)ccc1O	RECQ1 helicase 13µM, APEX1 inh inconclusive
Cc1cc(/C=C\c2ccc3cc(N(C)C)ccc3[n+]2C)c(C)n1-c1ccccc1	BLM inh inconclusive, TRb SRC2 PPI inconclusive, TR SRC2 fluor cs 14µM[fluorescent]
O=C(c1ccc(CS(=O)(=O)c2c(Cl)cccc2Cl)o1)N1CCN(c2ccccc2)CC1	TR SRC2 fluor cs 6.3µM[quencher] (no result: RECQ1 helicase, APEX1 inh, RGS12 GoLoco inh)
COc1ccc(CC(=O)NCc2ccc3c(c2)CCN3C(=O)c2ccc(C)cc2)cc1OC	none (no result: RECQ1 helicase, APEX1 inh, RGS12 GoLoco inh)
O=C(Cn1nnc(-c2cc(C(F)(F)F)cc(C(F)(F)F)c2)n1)NNC(=S)Nc1ccc(Cl)cc1	BLM inh 18µM
CCc1cccc2c1NC1(CCCC1)CC2C (stereo unspecified)	TRb SRC2 PPI 28µM, TR SRC2 fluor cs inconclusive
CN1/C(=C\C=[N+](C)c2ccccc2)C(C)(C)c2ccccc21	RGS12 GoLoco inh 4µM
Cc1ccc(CNC(=O)Cn2cc(C(=O)c3ccc(Cl)cc3)c(=O)c3ccc(C)nc32)cc1	none (no result: RECQ1 helicase, APEX1 inh, RGS12 GoLoco inh)
CC1(C)CC(=O)C(N=Nc2cc(S(=O)(=O)N3CCOCC3)ccc2Cl)=C(O)C1	APEX1 inh 10µM
C=C1c2cccc(OC)c2O[C@H](C(=O)OCC)[C@@H]1CC(CC)CCCC (stereo partly specified)	none
COc1cccc(CNC(=O)c2cnc3sc(N4CCCC4)nn3c2=O)c1OC	none (no result: RECQ1 helicase, APEX1 inh, RGS12 GoLoco inh)
O=C(/C=C\c1ccc(O)c(O)c1)O[C@@H](Cc1ccc(O)c(O)c1)C(=O)O	APEX1 inh 2.5µM, RGS12 GoLoco inh 10µM
CN(C)c1ccc(/C=C/c2cc[n+](C)cc2)cc1	TRb SRC2 PPI inconclusive, TR SRC2 fluor cs 45µM[fluorescent]
CN1C(=CC=C2C=C(I)C(=O)C(I)=C2)C(C)(C)c2ccccc21	BLM inh 28µM, TRb SRC2 PPI inconclusive, RECQ1 helicase 0.63µM, TR SRC2 fluor cs inconclusive
Cc1nn(C)c2c1c(C(F)(F)F)cc(=O)n2C(C)C(=O)NCc1ccccc1Cl (stereo unspecified)	TR SRC2 fluor cs 316µM[quencher] (no result: RECQ1 helicase, APEX1 inh, RGS12 GoLoco inh)
C[C@H](CC[C@@H]1OC1(C)C)C1CC[C@H]2[C@@H]3CC=C4C[C@@H](O)CC[C@]4(C)[C@H]3CC[C@]12C (stereo partly specified)	none (no result: BLM inh)
O=C1C2=C(Nc3cc([N+](=O)[O-])ccc3N2)O[C@@H]1c1ccc([C@H]2OC3=C(Nc4ccc([N+](=O)[O-])cc4N3)C2=O)cc1	none (no result: BLM inh, TRb SRC2 PPI, RECQ1 helicase, APEX1 inh, TR SRC2 fluor cs)
Cc1ccc2[nH]c(-c3ccc(F)cc3F)cc(=O)c2c1	TR SRC2 fluor cs inconclusive
CC1CCc2c(sc3nc(-c4cc5ccccc5oc4=O)nc(Cl)c23)C1 (stereo unspecified)	TR SRC2 fluor cs 32µM[quencher] (no result: RECQ1 helicase, APEX1 inh, RGS12 GoLoco inh)
NNc1nc2sc3c(c2c(=O)n1Cc1ccccc1)CCC3	none
O=C(/C=C/c1ccc(O)c(O)c1)OC(Cc1ccc(O)c(O)c1)C(=O)O (stereo unspecified)	RECQ1 helicase 13µM!, APEX1 inh 1.3µM!
O=C(Nc1ccccc1)c1cc(Cl)ccc1O	none (no result: BLM inh, RECQ1 helicase, APEX1 inh, RGS12 GoLoco inh)
Cc1ccc(-n2c(Cl)c(Cl)nc(Cl)c2=O)cc1	RGS12 GoLoco inh 2µM
CN(C)CCNC(=O)C1CCN(c2ncnc3c2nc2n3CCCCC2)CC1	TR SRC2 fluor cs 25µM[quencher] (no result: RECQ1 helicase, APEX1 inh, RGS12 GoLoco inh)
O=C(O)C1CCCCC1C(=O)Nc1cccc(Br)c1 (stereo unspecified)	APEX1 inh 0.47µM (no result: BLM inh, TRb SRC2 PPI, RECQ1 helicase, TR SRC2 fluor cs, RGS12 GoLoco inh)
CCOC(=O)/C=C/C(=O)OCC(=O)Nc1ccc(Cl)cn1	none
CN1/C(=C\C=C2/SC(=S)NC2=O)C(C)(C)c2ccccc21	BLM inh inconclusive, TRb SRC2 PPI inconclusive, RECQ1 helicase 32µM, APEX1 inh 25µM, TR SRC2 fluor cs inconclusive
O=P1(O)Oc2c(c(-c3ccccc3)cc3ccc4ccccc4c23)-c2c(-c3ccccc3)cc3ccc4ccccc4c3c2O1	none
N#Cc1c(NC(=O)COC(=O)c2ccc(O)cc2O)sc2c1CCC2	APEX1 inh 12µM (no result: BLM inh, TRb SRC2 PPI, RECQ1 helicase, TR SRC2 fluor cs, RGS12 GoLoco inh)
CCc1nc2cccnc2n1-c1ccc(CC(=O)Nc2ccc(C)cc2)cc1	none (no result: RECQ1 helicase, APEX1 inh, RGS12 GoLoco inh)
COc1ccc(N2CCN(c3ncnc4onc(C)c34)CC2)cc1	none (no result: RECQ1 helicase, APEX1 inh, RGS12 GoLoco inh)
